Test results: PubChem BioAssay (NCI)
This is part of a sample that, as a whole, favours compounds with a hit. Of some 79,000 tested, about 15% had one in any assay. The source made the active and inactive calls. Cut-off read from the data, not from the text of the source: active = growth inhibition above about 70%; inactive = the rest.

Legend:
[1] = NCI Yeast Anticancer Drug Screen. Data for the rad50 strain (AID 155);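 note: 0% = growth of vehicle-only cultures of the same strain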; details: S. cerevisiae rad50 strain growth inhibition; at 50.0 µM; stronger effect = higher value
In short: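 Compounds were tested on a yeast strain with an engineered DNA damage repair alteration; the reported value is growth inhibition normalised to vehicle treatment.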

[2] = NCI Yeast Anticancer Drug Screen. Data for the mec2-1 strain (AID 157); details: S. cerevisiae mec2-1 strain, at 50.0 µM, stronger effect = higher value
In short: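 Mutant yeast (mec2-1) grown with compound; growth inhibition relative to vehicle control reported.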

[3] = NCI Yeast Anticancer Drug Screen. Data for the sgs1 mgt1 strain (AID 161);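 note: 0% = growth of cultures given vehicle only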; details: S. cerevisiae sgs1 mgt1 strain, at 50.0 µM, stronger effect = higher value
In short: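 This yeast growth screen uses a strain with defined DNA-repair lesions; compound-treated growth is compared with vehicle-treated growth.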

[4] = NCI Yeast Anticancer Drug Screen. Data for the cln2 rad14 strain (AID 165);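 note: 0% = growth equal to vehicle treated cultures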; details: S. cerevisiae cln2 rad14 strain, at 50.0 µM, stronger effect = higher value
In short: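 Readout is yeast growth inhibition versus vehicle-treated controls, using a strain with cln2 and rad14 alterations exposed to compound.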

[5] = NCI Yeast Anticancer Drug Screen. Data for the bub3 strain (AID 167); details: S. cerevisiae bub3 mutant strain, at 50.0 µM, stronger effect = higher value
In short: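 Growth of a checkpoint-deficient yeast mutant is measured after compound exposure. Values represent inhibition relative to vehicle.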

[6] = NCI Yeast Anticancer Drug Screen. Data for the mlh1 rad18 strain (AID 175); details: S. cerevisiae mlh1 rad18 strain growth inhibition; at 50.0 µM; stronger effect = higher value
In short: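 Genetically defined yeast (DNA repair-deficient) exposed to compounds; growth inhibition determined relative to vehicle.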

Measured: growth inhibition

CCCC(=O)Nc1cccc(Cl)c1
inactive: [1] 16.2% | [2] 9.05% | [3] 8.85% | [4] 7.65% | [5] -0.75%

CC1NC(C(=O)O)Cc2cc(O)c(O)cc21 (centres undefined)
inactive: [1] -21.2% | [2] -36.6% | [3] -30.8% | [4] 5.35% | [5] -34.8%

CCCCCCC(C#N)(CCN(C)C)c1ccccc1 (centres undefined)
inactive: [1] 15.4% | [2] 18.7% | [3] 14.3% | [4] -8% | [5] 50.1%

NC(=O)C(=O)N/N=C1/c2ccccc2CC1C1(O)C(=O)Nc2c(Cl)cc(Cl)cc21 (centres undefined)
inactive: [1] 50.4% | [2] 30.9% | [3] 38.5% | [4] 16.6% | [5] 3.55%

Cn1c(-c2ccccc2)cc(=O)cc1-c1ccccc1
inactive: [1] -22.9% | [2] 13.1% | [3] -10.2% | [4] -1.25% | [5] -4.45%

CC(=O)OCCCC(C)Nc1ccnc2cc(Cl)ccc12 (centres undefined)
inactive: [1] -8.15% | [2] -8.95% | [3] -2.35% | [4] 19.9% | [5] -7.9%

C/C(=C\c1ccccc1)C(O)C(=O)c1nc2ccc([N+](=O)[O-])cc2[nH]c1=O (centres undefined)
inactive: [1] -5.55% | [2] -33.1% | [3] -11.4% | [4] 21.4% | [5] -26.4%

CC1(C)CC2(C)Sc3ccccc3N2C(=S)N1 (centres undefined)
inactive: [1] -35.6% | [2] -2.15% | [3] 13.8% | [4] -19.6% | [5] -0.75%

O=C(C[n+]1cc(Br)cc(Br)c1)c1ccc2ccccc2c1
inactive: [1] 27.2% | [2] 3.45% | [3] 7.7% | [4] 11.8% | [5] 20.2%

[Cl][Pt+2][Cl].[NH-]c1ccc(CC(=O)O)cc1[NH-]
inactive: [1] 48.4% | [2] 7.1% | [3] 23.4% | [4] 39.8% | [5] -11.1%

CC1=CC(=O)c2cccc(NC3=NCCO3)c21
inactive: [1] -31.3% | [2] -20.8% | [3] -2.95% | [4] -28.9%

C=CCN(C)C(=O)CCCCCCCC1C(CCCCCCCC)C2(Cl)C(Cl)=C(Cl)C1(Cl)C2(Cl)Cl (centres undefined)
inactive: [1] 30.7% | [2] 4.35% | [3] 8.6% | [4] -20.5% | [5] -1.5%

CN(C)CC(CN(C)C)C(O)c1ccccc1 (centres undefined)
inactive: [1] 2.4% | [2] -11.5% | [3] -6.35% | [4] 12% | [5] -4.8%

O=C(Cc1ccccc1)Nc1ccc(Br)cc1
inactive: [1] 6.15% | [2] 15.8% | [3] 15.5% | [4] -16.1% | [5] 13.7% | [6] 8.55%

CC(C)(O)CC(O)(C(F)(F)F)C(F)(F)F
inactive: [1] 14.3% | [2] -0.95% | [3] -3.25% | [4] -20.3% | [5] 3.35%

Brc1ccccc1-c1nc2ccccc2[nH]1
inactive: [1] 4.1% | [2] -4.4% | [3] 4% | [4] -63% | [5] -6.1%

COCCCNC1=C(C#N)C(=O)NC(c2cccs2)S1 (centres undefined)
inactive: [1] 2% | [2] 0.15% | [3] 3.45% | [4] 1.25% | [5] 5.3%

c1ccc2c(c1)ccc1c3ccccc3ncc21
inactive: [1] 62.8% | [2] 27.8% | [3] 32.6% | [4] 35.5% | [5] 0.75%

O=C1CCN(C(=O)C2=CC(=O)OC2)C1
inactive: [1] -15.2% | [2] -1.8% | [3] -5.1% | [4] -33.6% | [5] 5.15%

CCNc1nc2c(=O)n(C)c(=O)n(C)c2s1
inactive: [1] -31% | [2] -26.2% | [3] -4.05% | [4] -6.2% | [5] -10.6%

Cc1ccccc1-n1c(SCC(=O)NC(=O)Nc2cccc(Cl)c2)nc2c(Br)cc(Br)cc2c1=O
inactive: [1] -22.9% | [2] -5.5% | [3] 0.1% | [4] -16.1% | [5] -12.6%

O=c1[nH]c(/C=C(\O)c2ccncc2)nc2ccccc12
inactive: [1] -7.6% | [2] -23.2% | [3] -6.45% | [4] 12% | [5] -9%

Nc1cn[nH]c(=O)n1
inactive: [1] -3.6% | [2] 20.6% | [3] 2% | [4] 13.3% | [5] 10.4%

O=c1[nH]c(=O)c2[nH]c(=O)[nH]c2[nH]1
inactive: [1] 8.35% | [2] -7.15% | [3] -13.5% | [4] 27.9% | [5] 7.25%

COC1OC(COC(c2ccccc2)(c2ccccc2)c2ccccc2)C2SC12 (centres undefined)
inactive: [1] 23.9% | [2] 10% | [3] -1.05% | [4] 14.2% | [5] 4.8%

Cc1cc(O)c(/C=N/C(=S)NCCc2ccccc2)c(=O)o1
inactive: [1] -4.35% | [2] -29.5% | [3] -9.5% | [4] 10.3% | [5] 6.55%

CCN(CC)c1ccc2c(c1)Cc1ccccc1-2
inactive: [1] 25.8% | [2] 1.15% | [3] 9.2% | [4] 4.4% | [5] -18.9%

COc1ccc(NC(=O)Oc2ccccc2C(N)=O)c(Cl)c1
inactive: [1] -2.05% | [2] 10.8% | [3] 3.65% | [4] 4.6% | [5] 18.4%

COC(=O)C(S)(NC(C)=O)C(C)C (centres undefined)
inactive: [1] 0.2% | [2] -10.5% | [3] -1.25% | [4] -30.4% | [5] -18.8%

N#CNS(=O)(=O)c1ccccc1
inactive: [1] 8.3% | [2] -5.6% | [3] 22.6% | [4] 14% | [5] 12.2%

CC1=CC(=O)C=CC1=Nc1ccc(N(C)C)cc1
inactive: [1] 19.3% | [2] 32.6% | [3] 47.9% | [4] 9.35% | [5] 39.4%

COC(=O)NN/C=C(\C=Nc1ccccc1)[N+](=O)[O-]
inactive: [1] -0.25% | [2] 11.1% | [3] 17.4% | [4] 18.4% | [5] 12.9%

Cc1c(O)nc(N)[nH]c1=O
inactive: [1] 2.65% | [2] -24% | [3] -22.6% | [4] 1.7% | [5] -13.3%

CC(=O)Nc1ccc2c(c1)C(N1CCCCC1)c1ccccc1-2 (centres undefined)
inactive: [1] -42.2% | [2] -17.8% | [3] 4.2% | [4] -40.1% | [5] -2.6%

CCOC(=O)c1nnn(Cc2ccccc2)c1N
inactive: [1] -2.1% | [2] -7.35% | [3] 3.75% | [4] 26.1% | [5] 1.7%

COC1(OC)C2(Cl)CC(C(=O)O)C1(Cl)C(Cl)=C2Cl (centres undefined)
inactive: [1] 7.55% | [2] 3.85% | [3] 19.6% | [4] -51.7% | [5] -1.35%

COc1cc2c(cc1Cc1cc(OC)c(OC)c(OC)c1)OCO2
inactive: [1] 4.35% | [2] -17.2% | [3] 9.55% | [4] -3.15% | [5] 28.9%

O=C(CC(C(=O)c1cccs1)c1ccsc1)c1ccc(Cl)s1 (centres undefined)
inactive: [1] -5.35% | [2] -15% | [3] -11.1% | [4] 4.2% | [5] -2.2%

CNC(=S)NC
inactive: [1] 11.9% | [2] 11.1% | [3] 13.4% | [4] -51.1% | [5] 0.2%

COc1ccc(-c2cc(C(O)C3CCCCN3)c3ccccc3n2)cc1 (centres undefined)
inactive: [1] 4.15% | [2] -42% | [3] -20.9% | [4] 11.7% | [5] -31.1% | [6] -10.1%

Cc1c(/C=C\C(=O)c2ccccc2)c2ccccc2n1C
inactive: [1] 12.7% | [2] -18.6% | [3] 2.2% | [4] -21.6% | [5] -15.2% | [6] 1.15%

N#CC1=CN(Cc2ccccc2)C(c2ccccc2)C=C1 (centres undefined)
inactive: [1] 23.2% | [2] -2.15% | [3] -3.9% | [4] 4.65% | [5] 35.9% | [6] 27%

O=C(Cl)CCc1ccnc2ccccc12
inactive: [1] 0.5% | [2] 3.25% | [3] 4.2% | [4] -8.45% | [5] 2.4% | [6] 11.2%

COc1ccc2c(c1)CC1c3[nH]c4ccccc4c3CCN1C2 (centres undefined)
inactive: [1] 52.7% | [2] 35.5% | [3] 52.9% | [4] 32.5% | [5] 19.1%
active: [6] 79%

COc1cc(/C(=C\c2ccccc2N)C(=O)O)cc(Br)c1OC
inactive: [1] 9.35% | [2] -8.2% | [3] -11.2% | [4] 4.65% | [5] 0% | [6] 1.65%

C=C1CCCCCCCCC/C=C/1SCCCSC
inactive: [1] 5.6% | [2] 26.4% | [3] -31.6% | [4] -17.9% | [5] -19% | [6] -20.2%

C1CCC(CCC2CCCC[N-]2)[N-]C1.[I][Co][I] (centres undefined)
inactive: [1] 48.3% | [2] 27.9% | [3] 47% | [4] -3% | [5] 33.7% | [6] 43.5%

O=C(O)c1cccc(SS(=O)(=O)c2cccc(C(=O)O)c2)c1
inactive: [1] -18.4% | [2] -13.4% | [3] -10.1% | [4] 9.45% | [5] 7.5% | [6] -7.45%
